In the library only some 4.2% were active in any assay of this set; here they are far more common.
D1 agonist – human D1 receptor agonism | P21728 | HEK293 T-REx D1 cells, calcium flux, agonist mode | activation, % at 2 µM | 1% of 360,000 active; in the data active = activation above about 30%; note: 0% is about no effect
Target sequence (P21728 whole entry, looked up): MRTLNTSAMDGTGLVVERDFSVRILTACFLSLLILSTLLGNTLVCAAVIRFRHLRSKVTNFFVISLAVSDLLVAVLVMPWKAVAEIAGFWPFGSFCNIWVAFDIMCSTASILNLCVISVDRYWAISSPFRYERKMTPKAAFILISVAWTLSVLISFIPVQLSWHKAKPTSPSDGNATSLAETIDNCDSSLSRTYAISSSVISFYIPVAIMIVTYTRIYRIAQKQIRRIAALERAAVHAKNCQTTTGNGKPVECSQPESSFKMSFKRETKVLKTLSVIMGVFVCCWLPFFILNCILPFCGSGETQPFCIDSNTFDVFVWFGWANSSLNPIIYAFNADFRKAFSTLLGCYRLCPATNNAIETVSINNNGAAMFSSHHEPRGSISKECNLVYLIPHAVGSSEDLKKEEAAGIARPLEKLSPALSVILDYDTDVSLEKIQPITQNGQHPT
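Agonism was scored from calcium flux recorded over 180 s (1 read/s) after pintool compound addition, following a 10-cycle baseline. Cells were inducible force-coupled HEK293 TREx D1, plated overnight at 30 C and loaded with no-wash calcium dye.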
D1 PAM – human D1 dopamine receptor positive modulation; HEK293 TREx D1 cells, calcium flux, dopamine EC20 potentiation; potentiation, % at 10 µM; 0.036% of 360,000 active; AID 504651; in the data active = potentiation above about 30%; note: 0% is about no effect
TRPV1 agonist – agonists of human vanilloid receptor 1 (TRPV1) | Q8NER1 | TRPV1-expressing cells, Fluo-8 calcium influx, agonist mode | activation, % at 8.33 µM | 0.19% of 320,000 active | AID 540275; in the data active = activation above about 80%; inconclusive = between about 30% and that limit; note: 0% is about no effect
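Cells expressing TRPV1 were dye-loaded with Fluo-8 and read kinetically: 10 s baseline, 3 min after compound (agonist portion), then 2 min after EC20 capsaicin (allosteric enhancer portion). Calcium-bound dye fluorescence at 480/520 nm.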
D1 antagonist – human D1 dopamine receptor antagonism; P21728; 3.2% of 360,000 active; HEK293 TREx D1 cells, calcium flux, dopamine EC80; active compounds read low; activity change, negative = inhibition, % at 10 µM; AID 504652; in the data active = activity change below about -30%; note: % is set by controls: 0 for no effect and ±100 for the full control effect
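HEK293 T-REx cells expressing inducible, force-coupled D1 receptor; no-wash Ca dye, 30–90 min RT. Cmpd → 180 s read at 1 Hz → EC80 DA → 180 s read.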
TRPV1 potentiator – enhances activation of the human vanilloid receptor TRPV1 | Q8NER1 | TRPV1-expressing cells, Fluo-8 calcium influx, capsaicin EC20 potentiation | potentiation, % at 8.33 µM | 0.02% of 320,000 active; in the data active = potentiation above about 80%; inconclusive = between about 30% and that limit; note: 0% is about no effect
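TRPV1-expressing cells were cultured overnight at 35.5C and loaded with Fluo-8 calcium dye for 40 to 90 min at room temperature. After a 10 s baseline, compound was added and calcium influx was read kinetically for 3 min (ex 480/em 520 nm).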
The depositor's hits bear a star; ? = inconclusive; nt = no result given.

SMILES | D1 agonist | D1 PAM | TRPV1 agonist | D1 antagonist | TRPV1 potentiator
CCC(C)(C)NC(=O)C(OC(=O)c1ccco1)c1ccccc1F (stereo unspecified) | 1 | -4 | 5 | -27 | 0
CC1Cc2cc(-c3csc(NC(=O)Cc4cccs4)n3)ccc2N1S(C)(=O)=O (stereo unspecified) | 8 | -5 | 1 | -42* | -5
COc1ccccc1CNC(=O)CN1C(=O)CCc2cc(S(=O)(=O)N3CCOCC3)ccc21 | 2 | 0 | nt | 4 | nt
CC(C)(C)c1ccc(/C=C2\Oc3cc(O)ccc3C2=O)cc1 | 11 | -3 | ? | -46* | 3
CCc1ccc(NC(=S)NC2CC3CCCC(C2)N3Cc2cccs2)cc1 (stereo unspecified) | 4 | -11 | 1 | -81* | -12
Cc1ccc(CNC(=O)C2CCCN(c3nc4ccccc4o3)C2)cc1 (stereo unspecified) | -1 | -2 | 26 | -5 | -12
Cc1c(CNCCc2ccc(Cl)cc2)c(C(=O)O)c(C)n1Cc1ccccc1 | 4 | -2 | 2 | -4 | -5
CCN1CCN(CCCNC(=O)Cn2c(-c3cccs3)cc3cc(F)ccc32)CC1 | 36* | 4 | nt | -6 | nt
COc1ccccc1N1CCN(C(=O)c2ccc3[nH]c4c(c3c2)CC(C)CC4)CC1 (stereo unspecified) | 0 | -3 | 3 | -57* | 3
COC(=O)c1ccc(NS(=O)(=O)c2ccc(Cl)cc2)o1 | 5 | -1 | -1 | -7 | -8
COc1cccc(NC(=O)CCSc2nc(-c3ccco3)cc(C(F)(F)F)n2)c1 | 4 | -8 | nt | 1 | nt
N=c1ncn(CC(O)CN2CCOCC2)c2nc(N3CCOCC3)[nH]c12 (stereo unspecified) | 5 | -7 | 2 | -58* | 0
Cc1ccc(-n2c3c(c(=O)[nH]c2=O)C(NC(=O)C(C)(C)C)(C(F)(F)F)C(=O)N3)cc1 (stereo unspecified) | -1 | -5 | nt | -74* | nt
Cc1cccc(/C=N/NC(=O)c2ccc(NC(=O)c3ccc(Cl)cc3)cc2)n1 | 2 | -12 | ? | -83* | -1
COCCNc1nc2c(c(=O)n(C)c(=O)n2C)n1Cc1cccc(C)c1 | 0 | -9 | -4 | -50* | 15
COc1ccc(C(C)=O)cc1CN(c1ccccc1OC)S(=O)(=O)c1cccs1 | 5 | 1 | 9 | -94* | -3
CC1(C)CC(NC(=O)CSc2ccccc2)CC(C)(C)N1 | 1 | -1 | -1 | -34* | 0
Cc1ccc(-c2nn(-c3ccccc3)cc2/C=C/C(=O)Nc2nccs2)cc1 | 13 | -5 | -1 | -31* | -14
COc1ccccc1NC(=O)NCC(c1ccco1)N1CCCCC1 (stereo unspecified) | 5 | -4 | 0 | -41* | 0
Cc1ccc(-c2c(CN3CCN(c4cccc(C)c4)C(C)C3)csc2C)cc1 (stereo unspecified) | 1 | 2 | nt | -23 | nt
CN(C)c1ccc(-c2nc(-c3cc4cc(Cl)ccc4oc3=O)cs2)cc1 | 1 | -2 | nt | 3 | nt
CCN(CCCNC(=O)c1cc2c(=O)[nH]c3ccc(C)cc3c2s1)Cc1ccccc1 | 0 | -6 | nt | -6 | nt
Cc1noc(C)c1COc1ccccc1C(=O)N(C)CC(=O)Nc1ccc(F)cc1 | 1 | 34* | -1 | -21 | 7
Cc1ccccc1-c1noc(-c2ccc(O)cc2)n1 | 68* | 4 | -2 | -41* | -10
CCn1c(-c2c(Cl)c(C)nn2C)n[nH]c1=S | 39* | -1 | 0 | 48 | 5
SMILES | D1 agonist | D1 PAM | TRPV1 agonist | D1 antagonist | TRPV1 potentiator
Fc1ccc(NC(=S)N2CCN(c3cccc(C(F)(F)F)c3)CC2)cc1 | 10 | -10 | ? | -38* | 8
O=C(/C=C/c1cccc(F)c1)NCc1ccc2c(c1)OCO2 | 5 | -8 | -1 | -35* | -14
O=C(Cc1c(F)c(F)c(F)c(F)c1F)Nc1nc(-c2ccccc2)cs1 | 36* | -12 | 1 | -2 | 0
CCN(C(=O)C1CCN(S(=O)(=O)c2cc(Br)cc3c2N(C(C)=O)CC3)CC1)c1cccc(C)c1 | 6 | 0 | nt | 15 | nt
Nc1nonc1C(=O)NCCNCc1ccccc1OCc1ccc(F)cc1 | 30* | -11 | ? | -29 | -15
Cc1ccc(/C=N/Nc2cc(C)nc(N3CCOCC3)n2)cc1 | 1 | -3 | ? | -9 | -28
O=C(Nc1ccc(OCC(F)(F)C(F)F)cc1)c1ccncc1 | 12 | -1 | ? | -32* | -7
CCOC(=O)C1=C(CC)OC(N)=C(C#N)C1c1ccc(OC)c(C)c1OC (stereo unspecified) | 26 | -2 | ? | -8 | -28
O=C(O)c1ccccc1OCCOCCOc1ccccc1C(=O)O | 1 | -3 | 1 | 4 | -10
COc1ccc(Cl)cc1NC(=O)CCS(=O)(=O)c1ccc(C)cc1 | 1 | -6 | 5 | -13 | 10
CCC(Sc1nc2nccnc2c(=O)n1Cc1ccc(F)cc1)C(=O)NC1CCCCC1 (stereo unspecified) | 2 | 0 | nt | -9 | nt
O=S(=O)(c1ccccc1)n1nc(-c2ccc(Cl)cc2)nc1NCc1ccccc1 | 17 | -2 | nt | -4 | nt
O=C(NC(=S)Nc1ccc(N2CCCC2)cc1)c1ccccc1[N+](=O)[O-] | 0 | -2 | -4 | -72* | 0
COc1ccc(C)cc1NC(=O)c1nnn(Cc2cccc(C(F)(F)F)c2)c1N | 11 | 2 | 13 | 3 | 7
CCOC(=O)CN1C(=O)c2cccnc2Oc2ccccc21 | -1 | -4 | nt | 3 | nt
CCc1ccc(NC(=O)Cn2c(=O)n(CCCC(=O)NCc3ccccc3OC)c(=O)c3ccccc32)cc1 | 3 | 0 | nt | 3 | nt
COc1ccc(CNC(=O)CN2C(=O)COc3ccc(S(=O)(=O)Nc4ccccc4)cc32)cc1 | -3 | -2 | nt | -8 | nt
CCOC(=O)CC(N)c1ccc(OC)cc1 (stereo unspecified) | -2 | -10 | -2 | -69* | 0
CCC1CCc2nc3sc(C(=O)Nc4ccc(C)cc4)c(N)c3cc2C1 (stereo unspecified) | 1 | -2 | nt | -19 | nt
CS(=O)(=O)Nc1ccc(C2=NN(C(=O)c3cccc(F)c3)C(c3cccs3)C2)cc1 (stereo unspecified) | 1 | -7 | -1 | -3 | 9
Cc1ccc(C(=O)NCC(=O)N2CCC(Cc3ccccc3)CC2)cc1 | 9 | -2 | ? | -36* | -10
CC(C)CC(C(=O)NCCc1ccccc1)N1Cc2ccccc2C1=O (stereo unspecified) | -1 | 4 | nt | -4 | nt
CCN(Cc1ccccc1)S(=O)(=O)c1ccc(C(=O)N(CCCN(C)C)c2nc3cc4c(cc3s2)OCCO4)cc1 | 3 | -4 | -1 | -41* | -23
O=C(Nc1ccccc1)c1cc2ccccc2o1 | 0 | -4 | ? | -13 | -8
CCc1ccc2oc(C(=O)Nc3cccnc3)c(C)c2c1 | 2 | -4 | 89* | -13 | -9
C/C(=N\Nc1cccc(C(=O)O)c1)c1ccc(Cl)s1 | 5 | 5 | 0 | -59* | -5
CC(=O)C(N=Nc1ccccc1)(Sc1nnc(-c2ccccc2)n1-c1ccccc1)C(C)=O | 8 | 1 | ? | -32* | -9
CCOC(=O)c1c(CSc2ccc(CC)cc2)oc2ccc(O)c(CN(C)C)c12 | 45* | -10 | 13 | -15 | -16
c1ccc(CNc2ncnc3c2cnn3Cc2ccccc2)cc1 | 52* | -9 | ? | -15 | -30

Source: PubChem BioAssay
